Consider 39 compounds from PubChem BioAssay (NCATS).

“And” between values parts separate entries of the source, which are not always exact repeats. Identical values can stand only once. Results filed as inconclusive are left out. For part of these data: Results with a measured potency or affinity are listed apart. The source made the active and inactive calls. For most assays here, calls follow the shape of the dose curve; as a rule, active = well fitted curve in the direction sought with a large enough effect; inconclusive = small, poorly fitted or top-dose-only effect, or another doubt; inactive = no such curve, though single readings can be large; an effect the other way counts as inactive or inconclusive.
For efficacy in this document: 0% is about no effect.

For one assay, the target named is T1, Hexokinase-4 (Homo sapiens) + Glucokinase regulatory protein (Homo sapiens) (UniProt P35557+Q14397). As to the kind of experiment: qHTS assay for inhibitors of recombinant human GCK-GKRP interaction: ADP-Glo assay (AID 743206).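 Also: plate controls were DMSO plus enzyme for no effect and no enzyme for full effect.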 The following applies: ADP-Glo luminescence, 60 min, 0% = vehicle-only wells with enzyme present; series mostly up to 76.9 µM; activity, positive = activation: at the top concentration. The method, boiled down: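 Pin-transferred compounds meet a 15 nM GST-GCK/15 nM FLAG-GKRP/2 uM S6P mix (dispense concentrations). ATP is then added to 0.4 mM final with 5 mM glucose, and the reaction runs 60 min at room temperature. ADP is quantified luminescently.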
T1 sequence (P35557 whole entry, looked up): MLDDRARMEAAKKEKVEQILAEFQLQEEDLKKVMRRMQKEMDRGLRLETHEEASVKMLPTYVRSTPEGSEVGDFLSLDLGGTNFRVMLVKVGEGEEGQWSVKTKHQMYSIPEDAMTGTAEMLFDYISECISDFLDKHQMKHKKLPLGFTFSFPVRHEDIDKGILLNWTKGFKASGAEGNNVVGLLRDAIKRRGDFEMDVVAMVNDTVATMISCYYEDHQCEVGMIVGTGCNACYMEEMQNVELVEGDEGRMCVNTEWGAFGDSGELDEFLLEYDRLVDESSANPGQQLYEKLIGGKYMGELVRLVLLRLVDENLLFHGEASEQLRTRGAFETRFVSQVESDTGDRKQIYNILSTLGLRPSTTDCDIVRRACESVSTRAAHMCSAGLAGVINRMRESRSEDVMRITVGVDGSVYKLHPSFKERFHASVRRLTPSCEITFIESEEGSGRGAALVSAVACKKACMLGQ
T1 sequence (Q14397 whole entry, looked up): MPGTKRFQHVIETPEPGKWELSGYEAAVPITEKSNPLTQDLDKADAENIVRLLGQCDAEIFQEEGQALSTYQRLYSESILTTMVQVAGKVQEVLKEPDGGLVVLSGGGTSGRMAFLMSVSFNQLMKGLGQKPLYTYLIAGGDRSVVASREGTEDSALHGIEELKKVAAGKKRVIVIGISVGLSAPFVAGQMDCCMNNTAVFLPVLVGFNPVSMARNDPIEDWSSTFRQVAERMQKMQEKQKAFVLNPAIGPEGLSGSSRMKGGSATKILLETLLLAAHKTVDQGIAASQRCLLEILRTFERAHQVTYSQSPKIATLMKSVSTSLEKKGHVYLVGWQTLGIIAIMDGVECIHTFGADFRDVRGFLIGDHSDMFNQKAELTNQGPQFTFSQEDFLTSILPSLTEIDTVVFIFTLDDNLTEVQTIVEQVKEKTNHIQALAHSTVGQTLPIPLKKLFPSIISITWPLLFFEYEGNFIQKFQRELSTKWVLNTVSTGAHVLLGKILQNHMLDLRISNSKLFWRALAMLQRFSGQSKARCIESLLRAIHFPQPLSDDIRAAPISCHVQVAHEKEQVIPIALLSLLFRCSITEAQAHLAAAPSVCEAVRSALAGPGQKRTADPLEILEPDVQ
For orientation: In qHTS, concentration-response curves come from the screen itself.
As to `COc1ccc2c(c1OC)C(=O)O[C@H]2[C@@H]1c2cc3c(cc2CCN1C)OCO3`, the “activity, positive = activation” value was 2.68% (inactive).

Consider `CCCCC/C=C\C/C=C\C/C=C\C/C=C\CCCC(=O)NCC(=O)O`, for which the “activity, positive = activation” value was 11.1% (inactive).

In the case of `CCC1(c2ccc(N)cc2)CCC(=O)NC1=O` (stereo not drawn), the “activity, positive = activation” value was 3.2% (inactive).

For the next assay, the target named is T1, Hexokinase-4 (Homo sapiens) + Glucokinase regulatory protein (Homo sapiens). In words: qHTS assay for inhibitors of recombinant human GCK-GKRP interaction: HTRF assay (AID 743207).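 Also: 0% = DMSO with GCK present and -100% = DMSO wells lacking GCK.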 The following applies: recombinant GCK-GKRP HTRF binding, 60 min; series mostly up to 57.5 µM; activity change, negative = inhibition: at the top concentration. The method, boiled down:
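HTRF read-out (ex 320 nm; 615/665 nm emission) after 60 min RT equilibration of 5 nM GST-GCK, 5 nM FLAG-GKRP, 2 uM S6P, compound and anti-FLAG/anti-GST detection antibodies; signal normalized between DMSO wells with and without GCK.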
Regarding `COc1ccc2c(c1OC)C(=O)O[C@H]2[C@@H]1c2cc3c(cc2CCN1C)OCO3`, the “activity change, negative = inhibition” value was -7.51% (inactive).

In the case of `CCCCC/C=C\C/C=C\C/C=C\C/C=C\CCCC(=O)NCC(=O)O`, the “activity change, negative = inhibition” value is -2.27% (inactive).

Consider `CCC1(c2ccc(N)cc2)CCC(=O)NC1=O` (stereo not drawn), for which the “activity change, negative = inhibition” value was -7.09% (inactive).

Tested on in a further assay: not listed separately
In words: qHTS Assay for Identifying Gametocytocidal Compounds (AID 743244). Also: potency is read from the fitted curve at half-maximal effect.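 As to max response: % is scaled to controls: 0 for no effect and ±100 for the full control effect; actives lower the fluorescent signal which means gametocytes are killed.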 To be noted: P. falciparum 3D7 stage III-V gametocytes, alamarBlue, 72 h; max response: hits give low values. The essentials: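 Viability read-out was resazurin reduction (alamarBlue, 24 h) measured at Ex 525/Em 598 nm. Beforehand, late-stage (III-V) 3D7 P. falciparum gametocytes at 20,000 cells/well were incubated with compound 72 h at 37C under 5% CO2.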
As to `C[C@H]1[C@@H]2Cc3ccc(O)cc3[C@@]1(C)CCN2C`, the max response was 2.87% (inactive).

For the compound `COP(=S)(OC)SCN1C(=O)c2ccccc2C1=O`, the max response was -4.68% (inactive).

For `O=C1OC(c2ccc(O)c(S(=O)(=O)O)c2)(c2ccc(O)c(S(=O)(=O)O)c2)c2c(Br)c(Br)c(Br)c(Br)c21`, the max response was 21% (inactive).

On to `CCC(C)(C)c1ccc(O)cc1`, for which the max response is 15.1% (inactive).

For `COc1ccc2c(c1OC)C(=O)O[C@H]2[C@@H]1c2cc3c(cc2CCN1C)OCO3`, the max response is 10.8% (inactive) and 14.8% (inactive).

`CCCCC/C=C\C/C=C\C/C=C\C/C=C\CCCC(=O)NCC(=O)O`: the max response was -2.03% (inactive) and 7.82% (inactive).

For `C#C[C@]1(O)CC[C@H]2[C@@H]3CCC4=CC(=O)CC[C@]4(C)[C@H]3CC[C@@]21C`, the max response is 15.4% (inactive) and 2.46% (inactive).

For the compound `CCOC(=O)CC(SP(=S)(OC)OC)C(=O)OCC` (stereo not drawn), the max response is 7.01% (inactive) and -6.6% (inactive).

Take `COP(=S)(OC)Oc1ccc(S(=O)(=O)N(C)C)cc1`: the max response was 17.5% (inactive).

With `COC(=O)[C@@H](N)CCCN/C(N)=N/[N+](=O)[O-]`, the max response is -0.272% (inactive).

In the case of `CNC(C)(C)Cc1ccccc1`, the max response was 20.1% (inactive).

For `CN1C(=O)NC(=O)C(C)(C2=CCCCC2)C1=O` (stereo not drawn), the max response is 8.57% (inactive) and 23.3% (inactive).

On to `CCN(CC)C(=O)[C@@H]1C=C2c3cccc4[nH]cc(c34)C[C@H]2N(C)C1`, for which the Potency was 63.1 µM (active).

As for `CCc1cc2c(s1)-n1c(C)nnc1CN=C2c1ccccc1Cl`, the max response is 2.24% (inactive).

In the case of `C[C@]12CCC(=O)C=C1CC[C@@H]1[C@@H]2CC[C@]2(C)C(=O)CC[C@@H]12`, the max response is 5.73% (inactive).

Turning to `NNc1ccccc1`, the max response was -4.92% (inactive).

For the compound `CC(C)=CC1C(C(=O)OCN2C(=O)C3=C(CCCC3)C2=O)C1(C)C` (stereo not drawn), the max response is 1.71% (inactive).

As for `CCC1(c2ccc(N)cc2)CCC(=O)NC1=O` (stereo not drawn), the max response is 3.2% (inactive) and 30.1% (inactive).

Regarding `CCN(CC)CCc1c[nH]c2ccccc12`, the max response is 14.8% (inactive).

Consider `Clc1ccc(C(c2ccc(Cl)cc2)C(Cl)(Cl)Cl)cc1`, for which the max response is 0.742% (inactive).

As for `CCC1(CC)C(=O)C=CNC1=O`, the max response was -13.9% (inactive).

Tested on in the next assay: not listed separately
As to the kind of experiment: qHTS assay for cell viability of HEK293 cells (AID 743288). Also: % is scaled to controls: 0 for no effect and ±100 for the full control effect; nearly all actives have a fitted effect of over 50% in size. The following applies: ATP luminescence (CellTiter-Glo), 18 h, hits give low values. The method, boiled down: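 ATP luminescence (CellTiter-Glo) reports metabolically competent cell number after parental HEK293 cells, 2,000/well, were treated with DMSO-dissolved compounds for 18 h at 37 C; reagent incubation 30 min, room temperature.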
As to `COP(=S)(OC)SCN1C(=O)c2ccccc2C1=O`, the max response was -19.3% (inactive).

`CCC(C)(C)c1ccc(O)cc1`: the max response is 6.76% (inactive) and -11.5% (inactive).

On to `CCOC(=O)CC(SP(=S)(OC)OC)C(=O)OCC` (stereo not drawn), for which the max response is -11.8% (inactive) and -13% (inactive) and -16.1% (inactive).

As to `Nc1ccc([As](=O)(O)O)cc1`, the max response is -4.94% (inactive).

On to `C[C@]12CCC(=O)C=C1CC[C@@H]1[C@@H]2CC[C@]2(C)C(=O)CC[C@@H]12`, for which the max response was -2.66% (inactive).

In the case of `Clc1ccc(C(c2ccc(Cl)cc2)C(Cl)(Cl)Cl)cc1`, the max response is -17.1% (inactive).

Tested on in a further assay: not listed separately
As to the kind of experiment: qHTS assay for cell viability of the p53RE-bla HCT-116 cell line (AID 743292). Also: nearly all actives have a fitted effect of over 55% in size. Also: potency is read from the fitted curve at half-maximal effect. As to activity change, negative = cytotoxicity: % is scaled to controls: 0 for no effect and ±100 for the full control effect. To be noted: p53RE-bla HCT-116 viability, ATP luminescence, 16 h; series mostly up to 95 µM; activity change, negative = cytotoxicity: at the top concentration. The essentials: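 Intracellular ATP of p53RE-bla HCT-116 cells measured by luciferase luminescence following 16 h compound incubation at 37 C; DMSO-only wells served as vehicle controls.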
Turning to `COP(=S)(OC)SCN1C(=O)c2ccccc2C1=O`, the “activity change, negative = cytotoxicity” value was 6.7% (inactive).

`CCC(C)(C)c1ccc(O)cc1`: the Potency result is “inactive”.

Consider `CCOC(=O)CC(SP(=S)(OC)OC)C(=O)OCC` (stereo not drawn), for which the Potency entry is “inactive”.

In the case of `Nc1ccc([As](=O)(O)O)cc1`, the “activity change, negative = cytotoxicity” value is -1.75% (inactive).

`C[C@]12CCC(=O)C=C1CC[C@@H]1[C@@H]2CC[C@]2(C)C(=O)CC[C@@H]12`: the Potency entry is “inactive”.

As for `Clc1ccc(C(c2ccc(Cl)cc2)C(Cl)(Cl)Cl)cc1`, the Potency is 50.1 µM (active).

Tested on in another assay: not given
Experiment: not given
To be noted: Ebola virus entry assay, green fluorescence channel.
Turning to `C[C@H]1[C@@H]2Cc3ccc(O)cc3[C@@]1(C)CCN2C`, the efficacy was 67.4% (inactive).

Turning to `Cc1ccc(Nc2nccc(N(C)c3ccc4c(C)n(C)nc4c3)n2)cc1S(N)(=O)=O`, the efficacy was 37.4% (inactive).

`COP(=S)(OC)SCN1C(=O)c2ccccc2C1=O`: the efficacy was -28.1% (inactive).

Consider `O=C1OC(c2ccc(O)c(S(=O)(=O)O)c2)(c2ccc(O)c(S(=O)(=O)O)c2)c2c(Br)c(Br)c(Br)c(Br)c21`, for which the efficacy was 32.9% (inactive).

As for `C#C[C@]1(O)CC[C@H]2[C@@H]3CCc4cc(OC5CCCC5)ccc4[C@H]3CC[C@@]21C`, the efficacy is 57.3% (inactive).

With `CCC(C)(C)c1ccc(O)cc1`, the efficacy is 13.1% (inactive).

Consider `COc1ccc2c(c1OC)C(=O)O[C@H]2[C@@H]1c2cc3c(cc2CCN1C)OCO3`, for which the efficacy was 26.4% (inactive).

In the case of `CCCCC/C=C\C/C=C\C/C=C\C/C=C\CCCC(=O)NCC(=O)O`, the efficacy was -13.8% (inactive).

For the compound `CNC(=O)c1ccccc1Sc1ccc2c(/C=C/c3ccccn3)n[nH]c2c1`, the efficacy is 28.2% (inactive).

As for `C#C[C@]1(O)CC[C@H]2[C@@H]3CCC4=CC(=O)CC[C@]4(C)[C@H]3CC[C@@]21C`, the efficacy was -17.3% (inactive).

For `CCOC(=O)CC(SP(=S)(OC)OC)C(=O)OCC` (stereo not drawn), the efficacy is -13.3% (inactive).

As for `C[C@]12CC[C@H]3[C@@H](CC[C@@]45O[C@H]4C(O)=C(C#N)C[C@]35C)[C@H]1CC[C@H]2O`, the efficacy was 26.8% (inactive).

For the compound `O=c1[nH]c(=O)n([C@H]2C[C@H](O)[C@@H](CO)O2)cc1I`, the efficacy is -7.83% (inactive).

Regarding `COP(=S)(OC)Oc1ccc(S(=O)(=O)N(C)C)cc1`, the efficacy was -33.6% (inactive).

On to `Nc1ccc([As](=O)(O)O)cc1`, for which the efficacy is -24.9% (inactive).

For `COc1ccc2c(c1)c(CC(=O)OC/C=C(\C)CC/C=C(\C)CCC=C(C)C)c(C)n2C(=O)c1ccc(Cl)cc1`, the efficacy is 62.6% (inactive).

In the case of `COC(=O)[C@@H](N)CCCN/C(N)=N/[N+](=O)[O-]`, the efficacy is -11.3% (inactive).

Turning to `CNC(C)(C)Cc1ccccc1`, the efficacy is -14.9% (inactive).

Consider `CN1C(=O)NC(=O)C(C)(C2=CCCCC2)C1=O` (stereo not drawn), for which the efficacy was 10.3% (inactive).

In the case of `CCN(CC)C(=O)[C@@H]1C=C2c3cccc4[nH]cc(c34)C[C@H]2N(C)C1`, the efficacy is 49.3% (inactive).

Turning to `CC(C)[N+](C)(C)CC(O)COc1cccc2ccccc12` (stereo not drawn), the efficacy is -28.5% (inactive).

Regarding `COc1ccc(C(=O)c2ccccc2O)c(O)c1`, the efficacy was -11.1% (inactive).

Take `CCc1cc2c(s1)-n1c(C)nnc1CN=C2c1ccccc1Cl`: the efficacy was 22% (inactive).

For `O=c1c(C2CC(c3ccc(-c4ccc(Br)cc4)cc3)Cc3ccccc32)c(O)sc2ccccc12` (stereo not drawn), the efficacy was 37.1% (inactive).

On to `CN(c1nccc(=O)[nH]1)C1CCN(c2nc3ccccc3n2Cc2ccc(F)cc2)CC1`, for which the efficacy was 66.4% (inactive).

For the compound `C[C@]12CCC(=O)C=C1CC[C@@H]1[C@@H]2CC[C@]2(C)C(=O)CC[C@@H]12`, the efficacy is 19.1% (inactive).

As for `COc1ccccc1N1CCN(CCCCNC(=O)c2ccc(-c3ccc(C(C)=O)cc3)cc2)CC1`, the efficacy was 25.2% (inactive).

For `NNc1ccccc1`, the efficacy was -13.5% (inactive).

For the compound `CC(C)(C)CC(C)(C)c1ccc(OCCOCC[N+](C)(C)Cc2ccccc2)cc1`, the efficacy was -219% (inactive).

For the compound `CC(C)=CC1C(C(=O)OCN2C(=O)C3=C(CCCC3)C2=O)C1(C)C` (stereo not drawn), the efficacy was 28% (inactive).

Regarding `COc1c2occc2c(OC)c2c(=O)cc(C)oc12`, the efficacy was 13.6% (inactive).

For `CCC1(c2ccc(N)cc2)CCC(=O)NC1=O` (stereo not drawn), the efficacy is -15.9% (inactive).

Consider `COc1ccc(C2CNC(=O)C2)cc1OC1CCCC1` (stereo not drawn), for which the efficacy is -23.7% (inactive).

In the case of `COc1cccc2c1C(=O)c1c(O)c3c(c(O)c1C2=O)C[C@@](O)(C(=O)CO)CC3OC1CC(N2CCOC(OC)C2)C(O)C(C)O1` (stereo partly drawn), the efficacy was 57.9% (inactive).

For `CCN(CC)CCc1c[nH]c2ccccc12`, the efficacy is 21.6% (inactive).

Regarding `CN(C)[C@@H]1C(=O)C(C(N)=O)=C(O)[C@@]2(O)C(=O)C3=C(O)c4c(O)cccc4C[C@H]3C[C@@H]12`, the efficacy was 167% (inactive).

Consider `Clc1ccc(C(c2ccc(Cl)cc2)C(Cl)(Cl)Cl)cc1`, for which the efficacy is 25.5% (inactive).

For the compound `COc1ccc(C(=O)c2ccccc2)c(O)c1`, the efficacy was 30% (inactive).

In the case of `CCC1(CC)C(=O)C=CNC1=O`, the efficacy is -31% (inactive).
